In PubChem BioAssay (Tox21):
Results filed as inconclusive are left out. Values without a mark were called inactive. Activity calls are given as the source filed them. Calls come from the whole dose curve; as a rule, active = well fitted cell-killing curve with a large enough effect in the repeat runs; inconclusive = weak or mixed curves; inactive = no such curve, though single readings can be large or run the other way.

Experiment: qHTS assay to identify small molecule antagonists of the peroxisome proliferator-activated receptor delta (PPARd) signaling pathway - cell viability counter screen (AID 743213); note: nearly all actives have a fitted effect of over 50% in size
Conditions: PPARd-bla HEK293H viability, CellTiter-Glo luminescence, 17 h; series mostly up to 62 µM; viability change, negative = cytotoxic: at the top concentration
Source text: U.S. Tox21 Program National Center for Advancing Translational Sciences [NCATS] NIH Chemical Genomics Center [NCGC] U.S. Environmental Protection Agency [EPA] National Institutes of Environmental Health Sciences [NIEHS] National Toxicology Program [NTP] U.S. Food and Drug Administration [FDA] Tox21 Assay Overview: The peroxisome proliferator-activated receptors (PPARs) are lipid-activated transcription factors of the nuclear receptor superfamily with three distinct subtypes namely PPAR alpha, PPAR delta (PPARd) and PPAR gamma. All these subtypes heterodimerizes with Retinoid X receptor (RXR) and have different physiological functions. […] To identify the compounds that inhibit PPAR-delta signaling, GeneBLAzer PPAR delta UAS-bla HEK293H cell line (Invitrogen, Carlsbad, CA, USA) containing a beta-lactamase reporter gene under the control of an Upstream Activator Sequence (UAS) was used to screen the Tox21 compound library. The cytotoxicity of the Tox21 compound library against the PPARd-bla cell line was tested in parallel by measuring the cell viability using CellTiter-Glo assay (Promega, Madison, WI) in the same wells.
Tox21 Assay Protocol Summary: PPARd-bla cells were dispensed at 3000 cells/5uL/well in 1536-well black wall/clear bottom plates using a Multidrop Combi (Thermo Fisher Scientific, Waltham, MA) dispenser. After the assay plates were incubated at 37 C and 5% CO2 for 5 h, 23 nL of compounds dissolved in DMSO, positive controls or DMSO only was transferred to the assay plate by a Pintool station (Kalypsys, San Diego, CA), followed by addition of 1ul L165041 (300 nM, final concentration in the wells). The assay plates were incubated at 37 C for 17 h, and then 1 uL of LiveBLAzerTM B/G FRET substrate was added using a Bioraptr Flying Reagent Dispenser (FRD) workstation (Beckman Coulter, Indianapolis, IN, USA). The assay plates were incubated at room temperature for 2 h and fluorescence intensity was measured by an Envision plate reader (PerkinElmer, Shelton, CT). For cell viability readout that measures cytotoxicity, 3 ul/well of CellTiter-Glo reagent was added into the assay plates using a Bioraptr FRD. After 30 min incubation at room temperature, the luminescence intensity in the plates was measured using a ViewLux plate reader (PerkinElmer).
% is set by controls: 0 for no effect and ±100 for the full control effect; potency is the fitted concentration of half-maximal effect.

SMILES | viability change, negative = cytotoxic | Potency
O=C(c1ccccc1)c1ccc2n1CCC2C(=O)O (stereo not given) | 12.4% | 
CNS(=O)(=O)Cc1ccc2[nH]cc(CCN(C)C)c2c1 | -15.7% | 
Nc1nc(CC(=O)O)cs1 | 1.65% [at 80.4 µM] | 
Cc1cc(C)c(S(=O)(=O)O)cc1N=Nc1cc(S(=O)(=O)O)c2ccccc2c1O | 3.89% | 
CC1=CCC(C(C)C)C=C1 (stereo not given) | -8.14% | 
CC(=O)OCCc1ccccc1 | 13.3% | 
CCOc1cc(OCC)c(C(=O)CCC(=O)O)cc1OCC | 1.38% | 
CC(O)C1CCCCC1 (stereo not given) | 2.16% | 
CC(Cc1cccc(C(F)(F)F)c1)NCCOC(=O)c1ccccc1 (stereo not given) |  | 18.8 µM (active)
O=C(O)Cc1cc(I)c(Oc2ccc(O)c(I)c2)c(I)c1 | -22.6% | 
CCN(CC)CCNC(C(=O)OCCC(C)C)c1ccccc1 (stereo not given) | -21% | 
CC(C)(C)C1CCCCC1O (stereo not given) | 3.72% | 
Cc1ccc(C(N)=O)cc1N | 6.26% | 
O=[N+]([O-])c1cccc(Cl)c1Cl | 1.51% | 
Nc1ccc(C(=O)N2CC3CC(CN(Cc4ccccc4)C3)C2)cc1 | -6.98% | 
O=C1Nc2cc(Cl)ccc2Oc2ccccc21 | 5.04% | 
CN(C(=O)CCCOc1ccc2[nH]c(=O)ccc2c1)C1CCCCC1 | 7.02% | 
CCC(C)N(C)C(=O)c1cc2ccccc2c(-c2ccccc2Cl)n1 (stereo not given) | -10.1% | 
O=[N+]([O-])c1cc[n+]([O-])cc1 | -9.46% | 
CC(C)(C)C(=O)OCOP(=O)(COCCn1cnc2c(N)ncnc21)OCOC(=O)C(C)(C)C | -10.1% | 

SMILES | viability change, negative = cytotoxic | Potency
O=C(O)c1cn(C2CC2)c2cc(Cl)c(F)cc2c1=O | 22.2% | 
S=C(S)NCCNC(=S)S | 20.7% | 
COc1ccc(C(C)=O)cc1 | 7.58% [at 80.4 µM] | 
CCC(=O)OC(C)(C)C1CC=C(C)CC1 (stereo not given) | -27.5% | 
O=C1c2cccc(O)c2C(=O)c2c(O)cc(CO)cc21 | -13.9% | 
C=CC[N+]1([C@H]2C[C@H]3[C@@H]4CC[C@H]5C[C@H](OC(C)=O)[C@@H](N6CCCCC6)C[C@]5(C)[C@H]4CC[C@]3(C)[C@H]2OC(=O)CC)CCCCC1 | -8.86% | 
CCCCCOC(=O)c1ccc(O)cc1 | -6.26% [at 80.4 µM] | 
Oc1ccc2c(c1)OCO2 | -3.17% | 
Cc1ccccn1 | -1.38% | 
CCCCCOC(=O)COc1cc(N2C(=O)C3=C(CCCC3)C2=O)c(F)cc1Cl | -2.04% | 
CCCCC(CC)COCCCN (stereo not given) | -2.31% | 
CCCOc1ccc2nc(NC(=O)OC)[nH]c2c1 | 0.512% | 
CN(C)C/C=C(/c1ccc(Br)cc1)c1cccnc1 | -23.4% | 
CCCCOc1cc(C(=O)OCCN(CC)CC)ccc1N | -2.22% | 
CCCCCCCCCO | 3.31% | 
CCCCCCCCCCCCCCCCCBr | -4.46% [at 28.9 µM] | 
CC1CCc2cc(F)cc3c(=O)c(C(=O)O)cn1c23 (stereo not given) | 11.4% | 
O=c1[nH]cnc2ccccc12 | -4.94% [at 80.4 µM] | 
Nc1nc(N)c(-c2ccccc2)s1 | 11.9% | 
Cc1c(Cn2ccnc2)c2ccccc2n1CCC(=O)O | 11% | 
